From PubChem BioAssay
esBAF inh: blocks esBAF chromatin remodeling in mouse ES cells. Bmi1-luciferase knock-in reporter, 24 h; 100% = twice the neutral-well signal. 350,000 compounds, 2% hits. reporter increase, % at 12.5 µM. AID 602393; in the data active means activation above about 40%; inconclusive means no clear call, values can overlap the other calls;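 further: 0% = median of the plate's neutral control wells and 100% = double that signal; a rise in the Bmi1 reporter signal indicates esBAF inhibition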
PHOSPHO1 inh: inhibitors of human PHOSPHO1 phosphatase; recombinant PHOSPHO1, absorbance phosphatase assay; 290,000 compounds, 1.1% hits; inhibition, % at 13.3 µM; AID 1565; in the data active means inhibition above about 60%
A3G deaminase: APOBEC3G (human) deaminase inhibition; Q9HC16; recombinant A3G, ssDNA deamination FAM/TAMRA fluorescence; inhibition, % at 20 µM; 330,000 compounds, 0.28% hits;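 active means inhibition of at least 40% at 20 µM, with no more than 30% in the related APOBEC3A deaminase screen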;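 further: plate controls were DMSO wells with A3G for no effect and wells lacking A3G enzyme for full effect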
Target sequence (Q9HC16 whole entry, looked up): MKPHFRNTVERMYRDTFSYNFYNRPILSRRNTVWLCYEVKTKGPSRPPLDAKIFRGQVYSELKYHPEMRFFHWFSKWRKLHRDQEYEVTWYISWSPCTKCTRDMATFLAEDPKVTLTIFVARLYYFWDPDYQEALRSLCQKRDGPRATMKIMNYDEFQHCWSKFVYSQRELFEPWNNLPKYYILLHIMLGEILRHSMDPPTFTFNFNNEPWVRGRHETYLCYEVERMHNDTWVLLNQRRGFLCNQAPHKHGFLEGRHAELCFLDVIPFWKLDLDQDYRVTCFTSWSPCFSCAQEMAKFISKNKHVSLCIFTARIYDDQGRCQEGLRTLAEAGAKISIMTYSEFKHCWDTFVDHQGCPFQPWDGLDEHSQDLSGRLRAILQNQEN
A3A deaminase: human APOBEC3A DNA deaminase inhibition; P31941; recombinant A3A, FAM/TAMRA ssDNA deamination fluorescence; inhibition, % at 20 µM; 330,000 compounds, 0.41% hits;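 active means at least 40% inhibition at 20 µM here, with at most 30% in a related deaminase screen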;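 further: plate controls were A3A with DMSO for no effect and wells lacking A3A enzyme for full effect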
Target sequence (P31941 whole entry, looked up): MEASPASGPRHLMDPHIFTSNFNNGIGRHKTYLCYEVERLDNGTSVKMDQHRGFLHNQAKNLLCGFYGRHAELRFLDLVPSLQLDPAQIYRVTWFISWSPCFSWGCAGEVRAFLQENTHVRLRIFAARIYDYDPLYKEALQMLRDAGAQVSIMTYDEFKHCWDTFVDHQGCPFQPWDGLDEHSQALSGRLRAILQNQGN
MITF act: increases MITF-driven TRPM1 promoter luciferase signal | SK-MEL-5 TRPM1-promoter luciferase, 24 h; % of positive control, neutral wells = 0 | activation, % at 12.5 µM | 300,000 compounds, 0.75% hits | AID 588334;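 active means mean activation of at least 80% with every replicate also reaching 80%; inconclusive means mean reaches 80% but some replicate falls short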;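 further: 0% = neutral control wells and 100% = parthenolide positive control wells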
Wnt bcat act: Wnt/beta-catenin pathway activation. Wnt/beta-catenin reporter cell assay, activator, plate reader. AID 743398. 300,000 compounds, 1.2% hits. activation, % at 9.35 µM; in the data active means activation above about 30%, passing the limit was not always enough; inconclusive means no clear call, values can overlap the other calls;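 further: 0% = neutral control wells and 100% = positive control wells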
Numbers without * were called inactive; ? = inconclusive; / = not tested or not shown. Rows were chosen to be rich in hits. Some 3.6% of all compounds tested hit in one or more screens of this group.

SMILES | esBAF inh | PHOSPHO1 inh | A3G deaminase | A3A deaminase | MITF act | Wnt bcat act
O=C(O)CCc1ccc(-c2ccc(Br)cc2)n1-c1cccc(O)c1 | 73* | 22 | -6 | -3 | -25 | 17
C[C@@H]1CCCCO[C@@H](CN(C)C(=O)c2ccccc2)[C@@H](C)CN([C@H](C)CO)C(=O)c2cc(NS(=O)(=O)c3ccc(Cl)cc3)ccc2O1 | -6 | / | / | / | / | /
Cc1nn(-c2nnc(C)c(=O)[nH]2)c(C)c1SCC(=O)Nc1ccc(F)cc1 | 3 | 55 | -3 | -2 | -3 | /
Cc1ccc(S(=O)(=O)N/N=C/c2cc(Br)c(C)o2)cc1 | 8 | 91* | -4 | -2 | -6 | /
COc1ccc(S(=O)(=O)N[C@H]2C=C[C@H](CC(=O)N3CCN(c4ccccc4)CC3)O[C@@H]2CO)cc1 | 3 | / | / | / | / | /
NC(=O)c1c(NC(=O)c2cccs2)sc2c1CCCCCC2 | 105* | 7 | -5 | -4 | 118* | /
Brc1ccc(-c2csc(-c3ccncc3)n2)cc1 | / | -9 | 1 | -2 | ? | 55*
Fc1cccc(/C=N/Nc2ccc3ccccc3n2)c1 | / | 48 | -5 | -2 | -15 | 13
O=C(NC(=S)Nc1ccc(NC(=O)c2cccs2)cc1)c1ccco1 | 9 | 7 | -2 | -3 | 9 | 1
N#Cc1cc2c(nc1SCc1nc3ccccc3[nH]1)CCC2 | / | 74* | -3 | 1 | / | /
COc1cc(C=O)ccc1OCCOCCOc1cc(C)ccc1Cl | / | 14 | -9 | 0 | 1 | /
COc1ccccc1NC(=O)CC(=O)CSc1nnc(-c2ccc(C)cc2)n1C | 1 | 88* | -4 | -2 | -21 | -3
CN1CCSc2ccc(C(=O)NCc3ccccc3)cc21 | 27 | 23 | 5 | 2 | / | 5
CCN1[C@H](C(=O)NCCc2ccccc2)[C@@H](CO)[C@@H]2Cn3c(ccc(C4=CCCC4)c3=O)[C@@H]21 | 1 | / | / | / | / | /
C[C@@H]1CN([C@@H](C)CO)C(=O)CCCn2cc(nn2)CO[C@@H]1CN(C)Cc1cccc(C(=O)O)c1 | -2 | / | / | / | / | /
C[C@@H]1CCCCO[C@H](CN(C)C(=O)c2ccncc2)[C@H](C)CN([C@@H](C)CO)C(=O)c2cc(NC(=O)Cc3ccccc3)ccc2O1 | -2 | / | / | / | / | /
CCn1cc(-c2ccnc3cc(C(=O)O)nn23)c(C)n1 | -6 | 20 | -2 | -1 | -6 | -1
COc1ccc(OCC(=O)Nc2nnc(S(=O)(=O)N3CCCCCC3)s2)cc1 | -5 | 25 | -2 | -1 | 2 | -2
C=CCNc1nc(Nc2ccccc2F)nc(OCC)n1 | 85* | -10 | 4 | 3 | 45 | 18
COc1ccc(CC(N)c2csc(NC(=O)c3cc(C(C)(C)C)oc3C)n2)cc1 (stereo unspecified) | 53* | / | / | / | / | -3
COc1ccc(-c2n[nH]c(=S)n2-c2ccccc2C)cc1 | -1 | -60 | 19 | -8 | -5 | -1
CC(C)NC(=O)c1cc2ccccc2o1 | 1 | 0 | 7 | 6 | / | -2
Cc1ccc(NC(=O)CCNS(=O)(=O)c2ccc3c(c2)CCC(=O)N3)cc1F | -2 | 70* | -9 | -2 | / | 8
Cc1ccc(C(=O)NCC(=O)N2CCC(Cc3ccccc3)CC2)cc1 | 5 | 63* | 9 | 2 | -7 | 0
C[C@H](CO)N1C[C@H](C)[C@@H](CN(C)S(=O)(=O)c2cccs2)OCCCC[C@H](C)Oc2ccc(NC(=O)Nc3ccc(F)cc3)cc2C1=O | 3 | / | / | / | / | /
SMILES | esBAF inh | PHOSPHO1 inh | A3G deaminase | A3A deaminase | MITF act | Wnt bcat act
Cc1nc(NC(=O)c2c(-c3ccccc3)noc2C)sc1C(=O)N(C)C | -4 | 12 | -3 | -3 | 5 | -1
Cc1nnc(SCc2cccc(CSc3nnc(C)s3)c2)s1 | ? | 1 | -6 | -5 | 50 | -2
COc1ccccc1Nc1n[nH]c(=S)s1 | / | 52 | 57* | -1 | 35 | 2
COc1ccc(-c2nnc(-c3ccc(F)cc3)o2)cc1 | 13 | 16 | -6 | -10 | 78 | 36*
CCCCNC(=O)c1ccc(NC(=O)C2CCCO2)cc1 (stereo unspecified) | 0 | 31 | -3 | -2 | 2 | 1
O=C(CSC(=S)N1CCSCC1)c1ccccc1 | / | 44 | -4 | 0 | 57 | 22
CCOc1ccc(N(C)S(=O)(=O)c2c[nH]c(C(=O)OC)c2)cc1 | 0 | 65* | -8 | -3 | 3 | 1
Cc1ccc(-c2cnc3c(c2)C(=O)N([C@H](C)CO)C[C@H](C)[C@@H](CN(C)C(=O)CN(C)C)O3)cc1 | -8 | / | / | / | / | /
CCOC(=O)Nc1ccc2c3c(cccc13)-c1ccccc1-2 | 46* | / | / | / | 11 | 10
CC(C)C[C@@H](CSc1ccccc1)N1CCN(CC(C)C)CCC1=O | 50* | -13 | -10 | 0 | 103* | 43*
O=C(NCCc1cccs1)C1CC(c2c(Cl)cccc2Cl)=NO1 (stereo unspecified) | 80* | 30 | -6 | -1 | 16 | 6
C=CCn1c(COc2ccccc2F)nnc1SCC(=O)NC(=O)NCc1ccco1 | -8 | 81* | 17 | 24 | -7 | /
CC(C)CC#Cc1cnc2c(c1)C(=O)N([C@H](C)CO)C[C@H](C)[C@@H](CN(C)C(=O)c1ccc(F)cc1)O2 | -2 | / | / | / | / | /
COc1cccc(C(=O)Nc2ccc3c(c2)C(=O)N(C)C[C@@H](OC)[C@@H](C)CN(CCc2ccccc2)[C@H](C)CO3)c1 | 4 | / | / | / | / | /
CC1CCN(c2ccc(NC(=O)c3cccnc3)cc2)CC1 | 32 | 25 | -5 | 2 | / | 37*
O=C(Nc1ccc2c(c1)OCO2)c1cccc(Cl)c1 | 64* | -14 | -2 | 1 | 104* | -1
O=C(Nc1sc2c(c1C(=O)O)CCC2)c1ccccc1 | 53* | 35 | 12 | 25 | 7 | ?
O=C(c1ccc(-c2ccc([N+](=O)[O-])cc2)o1)N1CCCCC1 | / | -10 | -1 | -1 | 51 | 75*
C[C@@H]1CN([C@@H](C)CO)C(=O)c2cc(NC(=O)Nc3ccc(C(F)(F)F)cc3)ccc2O[C@@H](C)CCCCO[C@H]1CN(C)Cc1ccc(Cl)c(Cl)c1 | 3 | / | / | / | / | /
COCc1nn2c(N)c(C#N)cnc2c1-c1ccccc1 | 0 | -25 | -4 | 2 | -8 | -2
COc1ccc(CCc2nc(-c3ccc(-n4cccc4)cc3)no2)cc1 | -4 | 0 | -3 | 0 | 5 | 2
C/C(=N\Nc1ccc(Cl)c(C(=O)O)c1)c1cccc2ccccc12 | 8 | 15 | 18 | 23 | / | 4
Cc1cc(NC(=S)Nc2ccc(C)c(Cl)c2)n[nH]1 | / | -51 | -3 | 1 | 91* | ?
CCOC(=O)/C(C#N)=C1/C=CN(c2ccc(C)cc2)C=N1 | 47* | 9 | -2 | -2 | 60 | 20
